Source: PubChem BioAssay AID1117299 (National Center for Advancing Translational Sciences (NCATS), 2015)
More than one record can exist for a structure, and the calls need not agree. Calls of active or inactive are those of the source. Calls come from the whole dose curve.

Conditions: Ebola virus entry assay, green fluorescence channel

Row | Structure (SMILES) | AC50 | outcome
1 | CNCCCC12CCC(c3ccccc31)c1ccccc12 | 6.85 µM (active) | –
2 | CN1CCC[C@@H]1CCO[C@](C)(c1ccccc1)c1ccc(Cl)cc1 | 1.93 µM (active) | –
3 | CO[C@H]1C[C@@H]2CC[C@@H](C)[C@@](O)(O2)C(=O)C(=O)N2CCCC[C@@H]2C(=O)O[C@H]([C@@H](C)C[C@@H]2CC[C@H](O)[C@H](OC)C2)CC(=O)[C@H](C)C=C(C)[C@@H](O)[C@@H](OC)C(=O)[C@H](C)C[C@H](C)C=CC=CC=C1C | 17.7 µM (active) | –
4 | CC[C@H]1OC(=O)[C@H](C)[C@@H](O[C@H]2C[C@@](C)(OC)[C@@H](O)[C@H](C)O2)[C@H](C)[C@@H](O[C@@H]2O[C@H](C)C[C@H](N(C)C)[C@@H]2O)[C@](C)(O)C[C@@H](C)CN(C)[C@H](C)[C@@H](O)[C@]1(C)O | 7.69 µM (active) | –
5 | CC/C(=C(\c1ccccc1)c1ccc(OCCN(C)C)cc1)c1ccccc1 | 1.53 µM (active) | inactive
6 | C[C@@H]1O[C@@H](O[C@H]2CC[C@@]3(C)[C@H](CC[C@@H]4[C@H]3C[C@@H](O)[C@]3(C)[C@@H](C5=CC(=O)OC5)CC[C@]43O)C2)C[C@H](O)[C@@H]1O[C@H]1C[C@H](O)[C@H](O[C@H]2C[C@H](O)[C@@H](O)[C@@H](C)O2)[C@H](C)O1 (stereo in doubt) | 0.112 µM (active) | –
7 | CCN(CC)CCNC(=O)c1c(C)[nH]c(/C=C2\C(=O)Nc3ccc(F)cc32)c1C | – | inactive
8 | CN(C)CCOc1ccc(/C(=C(/CCCl)c2ccccc2)c2ccccc2)cc1 | 1.93 µM (active) | –
